# Assay outcomes deposited in PubChem BioAssay by National Center for Advancing Translational Sciences (NCATS).
# Sampled rows, rich in hits. Any-hit rate of the full collection: about 1.4%.
# EPAC1 agonist – activates human EPAC1 exchange factor. EPAC1 agonist qHTS, biochemical assay; response scale: 100% = response to 6.5 mM cAMP. Potency, µM (titrated, usually from 154 µM), without a hit: at the top dose activation, hits mostly activators. 360,000 tested, 0.073% active. AID 720707; further: nearly all actives have a fitted effect of over 60% in size
#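 EPAC1 100 nM, Rap1B–BODIPY-GDP 250 nM, unlabeled GDP 50 uM; compound titration; 5 min RT; kinetic read ex480/em540 at 5-min intervals ×30 min; data normalized to 6.5 mM cAMP agonist control.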
# EPAC2 ag – agonists of human EPAC2 (RAPGEF4) | EPAC2 activation, biochemical qHTS; response scale: 100% = 6.5 mM cAMP response | Potency, µM (top dose mostly 154 µM), for the others: at the top dose activation, most hits filed as activators | 360,000 tested, 0.079% active; further: nearly all actives have a fitted effect of over 50% in size
#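 Compounds were added across a concentration range to EPAC2 (100 nM), RAP1B-BODIPY-GDP (250 nM) and GDP (50 uM). After 5 min at room temperature, fluorescence was recorded at 5-min intervals for 30 min.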
# EPAC2 antagonist – antagonists of human EPAC2 | Potency, µM (titrated, usually from 114 µM), inactives show at the top dose activity, negative = inhibition, usual class: inhibitors | 360,000 tested, 0.18% active | Q8WZA2 | EPAC2 GEF exchange of Rap1B-BODIPY-GDP, fluorescence; further: on the % scale 0 is the no-effect control and ±100 the full control effect; nearly all actives have a fitted effect of over 45% in size
# BRCA1 expr act – increases BRCA1 expression; Potency, µM (top dose mostly 46.1 µM), inactives show top-dose activation, actives largely listed as activators; MCF7-BRCA1-FFLuc reporter, luminescence, 48 h; response scale: scaled: vehicle 0%, 10 µM genistein 100%; 380,000 tested, 1.1% active; AID 624202; further: nearly all actives have a fitted effect of over 80% in size
#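 Luminescence from a BRCA1-driven firefly luciferase in MCF7 cells was read after 48 h compound exposure at 37 C. Data normalized against DMSO and a 10microM genistein activation control, then curve-fitted across the titration.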
# EPAC1 antagonist – blocks human EPAC1 exchange factor | O95398 | 360,000 tested, 0.14% active | AID 720709 | Potency, µM (titrated, usually from 115 µM), for inactives: at the top dose activity change, negative = inhibition, actives largely listed as inhibitors | EPAC1 GEF assay, Rap1b-BODIPY-GDP exchange fluorescence;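 further: plate controls were vehicle for no effect and positive control for full effect; nearly all actives have a fitted effect of over 50% in size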
# USP1 inh – blocks the human USP1/UAF1 deubiquitinase complex. recombinant USP1/UAF1, Ub-Rhodamine cleavage fluorescence. Potency, µM (highest dose often 57.1 µM), for the others: at the highest dose activity change, negative = inhibition, actives largely listed as inhibitors. 390,000 tested, 0.23% active; further: on the % scale 0 is the no-effect control and ±100 the full control effect; nearly all actives have a fitted effect of over 60% in size
# Target sequence (O94782 whole entry, looked up): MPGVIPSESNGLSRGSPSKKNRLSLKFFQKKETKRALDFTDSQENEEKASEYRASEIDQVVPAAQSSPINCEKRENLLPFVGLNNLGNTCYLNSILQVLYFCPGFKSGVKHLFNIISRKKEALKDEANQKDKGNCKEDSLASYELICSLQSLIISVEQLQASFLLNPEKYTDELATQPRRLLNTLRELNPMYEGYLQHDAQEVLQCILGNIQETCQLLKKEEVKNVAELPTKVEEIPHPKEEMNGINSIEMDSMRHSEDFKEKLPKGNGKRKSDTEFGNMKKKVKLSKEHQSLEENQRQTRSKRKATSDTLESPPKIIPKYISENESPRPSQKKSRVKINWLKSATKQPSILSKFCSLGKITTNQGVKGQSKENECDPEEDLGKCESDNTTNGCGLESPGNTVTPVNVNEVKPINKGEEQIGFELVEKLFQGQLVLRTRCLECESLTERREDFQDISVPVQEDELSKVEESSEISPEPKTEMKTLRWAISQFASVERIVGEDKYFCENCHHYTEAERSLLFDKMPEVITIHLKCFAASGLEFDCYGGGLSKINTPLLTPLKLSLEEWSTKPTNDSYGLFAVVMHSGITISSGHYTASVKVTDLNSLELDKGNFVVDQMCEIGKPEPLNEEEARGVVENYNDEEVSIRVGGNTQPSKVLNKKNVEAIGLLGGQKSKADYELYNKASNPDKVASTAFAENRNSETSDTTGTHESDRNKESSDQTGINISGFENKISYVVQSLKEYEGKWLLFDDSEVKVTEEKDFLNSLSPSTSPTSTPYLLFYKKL
#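 Step one: compound is pinned into 1nM USP1/UAF1 in HEPES pH 7.8 buffer with TCEP. Step two: 15 min room-temperature incubation. Step three: Ub-Rho (150nM final) starts cleavage, tracked by fluorescence over six one-minute reads.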
# * = called active by the depositor; ? = inconclusive; . = not tested or not shown. The call rests on the fitted dose curve; in most records, active means well fitted curve in the direction sought with a large enough effect; inconclusive means small, poorly fitted or top-dose-only effect, or another doubt; inactive means no such curve, though single readings can be large; an effect the other way counts as inactive or inconclusive. Potency means the concentration at half of the fitted maximal effect.
SMILES,EPAC1 agonist,EPAC2 ag,EPAC2 antagonist,BRCA1 expr act,EPAC1 antagonist,USP1 inh
CCc1ccccc1NC(=O)c1ccc2[nH]c(C)c(C)c2c1,.,.,.,8.91µM*,.,-26.6%
C/C(=N\NC(=O)c1cccc(C)c1O)c1ccc(NC(=O)Cc2ccccc2)cc1,1.2%,3.7%,13.1%,5.01µM*,4.4%,-17.2%
CC(=O)Nc1ccc(NC(=O)Nc2cccc3ccccc23)cc1,0.9%,7.5%,10.1%,6.2%,-10.9%,-7.1%
COc1ccc(N2CCN(S(=O)(=O)c3c(C)n(C)c(=O)n(C)c3=O)CC2)cc1,3.0%,4.5%,16.5%,-9.2%,8.0%,-20.6%
COc1ccc(C(=O)NCC(=O)OCC(=O)c2ccc3ccccc3c2)cc1,.,.,.,2.7%,.,.
CCc1ccc(NC(=O)NCc2ccc3c(c2)OCO3)cc1,6.7%,4.6%,-0.8%,19.0%,3.8%,-19.6%
N/C(=N\OC(=O)CCC1CCCC1)c1ccccc1,5.3%,5.4%,-12.1%,66.4%,-0.7%,-8.4%
CC1(C(=O)NS(=O)(=O)c2ccc3c(c2)CCO3)CCN1C(=O)C1(c2ccc(Cl)cc2)CCC1 (stereo not given),-5.4%,8.5%,?,4.7%,50.1µM*,.
COc1cc(-c2noc(CSc3nc(-c4ccccc4)cc(=O)[nH]3)n2)cc(OC)c1OC,.,.,.,.,.,-7.3%
Nn1cnnc1N/N=C/c1ccc(Cl)c([N+](=O)[O-])c1,-10.9%,2.8%,5.5%,-81.9%,15.8µM*,?
COc1ccc(NC(=S)Nc2ccccc2)cc1,1.2%,11.6%,6.0%,1.8%,2.8%,-22.1%
COCC(=O)OC1CCn2c1nc1c2C(=O)C(C)=C(NC(C)=O)C1=O (stereo not given),6.6%,24.4%,?,-83.3%,?,4.47µM*
CCOc1ncccc1C(=O)OCC(=O)c1cc(C)n(Cc2ccco2)c1C,4.1%,1.8%,-2.8%,74.5%,6.5%,-3.8%
COc1cccc(/C=C2\CCc3ccccc3C2=O)c1,1.0%,15.1%,-14.5%,12.6µM*,-21.8%,?
CN(C(=O)c1ccccc1Cl)C1CCCCC1,2.1%,-5.1%,6.1%,12.9%,16.0%,9.7%
CCOc1ccc(NC(=O)CCC(=O)NNC(=O)c2ccc(Br)o2)cc1,6.1%,9.1%,6.3%,4.2%,-12.5%,-2.3%
CC(=O)c1ccc(NC(=O)c2cc(Cl)sc2Cl)cc1,-1.8%,4.1%,-6.2%,3.98µM*,8.7%,-6.1%
Cc1ccc(-n2c(C)nnc2SCC(=O)N2CCOCC2)cc1,-1.1%,3.9%,-4.2%,2.0%,0.5%,-8.6%
Cc1[nH]c2ccc(C(=O)OC(C)C(=O)N(C)c3ccccc3)cc2c1C (stereo not given),28.2µM*,-4.8%,-6.9%,-61.1%,-11.3%,-19.9%
Cc1ccc(NC(=O)Cn2c(=O)n(CCCCC(=O)NCc3ccccc3Cl)c(=O)c3ccccc32)cc1,.,.,.,4.7%,.,?
CC(=O)NC(Cc1c(F)c(F)c(F)c(F)c1F)C(=O)NCC(N)C(=O)c1ccccc1 (stereo not given),.,.,.,-51.8%,.,.
Cc1nc(NC(=O)Nc2ccc(Cl)cc2)sc1C,0.3%,6.1%,-8.9%,5.62µM*,-8.1%,-13.4%
CN1CCN(/N=C/c2ccc(Br)cc2)CC1,-3.6%,5.3%,9.2%,5.62µM*,-17.8%,-12.5%
O=C(Nc1ccc(Cl)cn1)c1ccc(COc2ccccc2Br)o1,0.9%,3.8%,3.1%,11.2µM*,9.3%,-20.8%
Cc1cnc2c3c(cc(Cl)c2c1)-c1ccccc1S(=O)(=O)N3,.,.,.,-1.6%,.,.
O=C(NNC(=O)C1CC=CCC1)c1ccccc1Cl (stereo not given),19.5%,10.5%,-0.5%,50.4%,-7.3%,-1.0%
Cc1ccc(NC(=O)c2ccc(OC(=O)COc3ccc(Cl)cc3C)cc2)cc1,1.5%,3.8%,2.7%,?,-8.1%,-2.6%
C=Cc1ccc(CSc2nc(-c3ccc(Cl)cc3)nc3c2Cc2c(CO)cnc(C)c2O3)cc1,.,.,.,.,.,-17.4%
CCC1CCCCN1CCCNC(=O)c1ccc(CS(=O)(=O)Cc2ccccc2F)o1 (stereo not given),6.2%,-0.6%,22.4µM*,2.0%,-4.9%,2.0%
N/C(=N\OC(=O)COc1ccc2ccccc2c1Br)c1ccccn1,2.9%,7.0%,7.8%,10µM*,-11.5%,-12.5%
